ELG1 genotox – qHTS screen for small molecules that induce genotoxicity in human embryonic kidney (HEK293T) cells expressing luciferase-tagged ELG1; HEK293T ELG1-luciferase reporter, luminescence, 16 h; Potency, µM (titrated, usually from 46 µM), for inactives: top-dose activity change, positive = activation, actives largely listed as activators; actives 1.3% (n = 330,000); also: % of control where 0% means no effect; nearly all actives have a fitted effect of over 60% in size
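Reporter readout depends on ELG1 protein level, which increases with genetic stress. After 16 hr compound exposure at 37 °C, luciferase activity was quantified using ONE-Glo.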
NPC1 promoter act – qHTS Assay for NPC1 Promoter Activators | Huh7 NPC1 promoter luciferase reporter, 24 h | Potency, µM (highest dose often 9.22 µM), for inactives: top-dose activation, actives largely listed as activators | actives 2.4% (n = 320,000) | AID 485313, 2010; also: % of control where 0% means no effect; nearly all actives have a fitted effect of over 60% in size
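Compounds in DMSO were transferred onto Huh7 NPC1-luciferase reporter cells pre-incubated 2 h; after 24 h at 37 °C, Amplite reagent was dispensed and luminescence recorded 10 min later.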
Rab9 promoter act – qHTS Assay for Rab9 Promoter Activators. Potency, µM (titrated, usually from 9.22 µM), inactives show at the top dose activation, negative = inhibition, usual class: activators. AID 485297, 2010. Huh7 Rab9 promoter-luciferase reporter, luminescence, 24 h. actives 2.8% (n = 320,000); also: % of control where 0% means no effect; nearly all actives have a fitted effect of over 60% in size
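Promoter activation is measured as luciferase luminescence in Huh7 cells stably transfected with a Rab9 promoter–luciferase construct, following 24 h compound exposure at 37 °C and 10 min reagent incubation at ambient temperature.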
KinaseGlo FLuc – Counterscreen for Luciferase (Kinase-Glo TM) Inhibition. actives 0.28% (n = 200,000). Kinase-Glo luciferase, ATP luminescence, 8 min. Potency, µM (titrated, usually from 38.3 µM), for inactives: top-dose activity change, negative = inhibition, hits mostly inhibitors. Luciferin 4-monooxygenase (Photuris pensylvanica), Q27757; also: % is scaled to controls: 0 for no effect and ±100 for the full control effect; nearly all actives have a fitted effect of over 60% in size
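Luminescence was the read-out, taken after 8-minute incubation at ambient temperature. Luciferase turned over luciferin with 10 uM ATP in imidazole pH 7.2 buffer containing KCl, MgCl2, Tween 20 and BSA.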
FLuc modulator – qHTS profiling assay for firefly luciferase inhibitor/activator using purifed enzyme and Km concentrations of substrates (counterscreen for miR-21 project). Luciferin 4-monooxygenase (Photinus pyralis), P08659. Potency, µM (doses to about 57.5 µM), for the others: top-dose activity change, negative = inhibition, actives largely listed as inhibitors. purified FLuc, Km substrates, luminescence inhibition. AID 588342, 2011. actives 6.9% (n = 360,000);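 also: plate controls were vehicle for no effect and reference inhibitor for full effect; nearly all actives have a fitted effect of over 55% in size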
Target sequence (P08659 whole entry, looked up): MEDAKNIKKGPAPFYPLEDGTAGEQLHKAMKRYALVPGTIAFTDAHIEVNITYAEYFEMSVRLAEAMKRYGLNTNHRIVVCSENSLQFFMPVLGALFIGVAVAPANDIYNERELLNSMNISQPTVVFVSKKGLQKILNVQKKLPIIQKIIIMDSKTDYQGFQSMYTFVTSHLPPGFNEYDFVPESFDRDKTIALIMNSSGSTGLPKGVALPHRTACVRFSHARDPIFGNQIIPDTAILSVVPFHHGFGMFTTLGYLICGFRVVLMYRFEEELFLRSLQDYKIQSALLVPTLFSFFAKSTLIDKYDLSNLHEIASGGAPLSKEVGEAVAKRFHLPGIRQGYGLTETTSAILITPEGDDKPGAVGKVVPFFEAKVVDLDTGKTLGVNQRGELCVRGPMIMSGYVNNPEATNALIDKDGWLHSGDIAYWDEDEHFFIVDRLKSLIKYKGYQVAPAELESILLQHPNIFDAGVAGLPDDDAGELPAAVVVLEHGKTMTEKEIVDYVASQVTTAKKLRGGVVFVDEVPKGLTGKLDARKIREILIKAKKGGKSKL
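Purified P. pyralis luciferase, 10 nM final, with Km-level 10 uM D-luciferin and 10 uM ATP in 50 mM Tris acetate pH 7.5, 10 mM Mg acetate, 0.01% Tween-20, 0.05% BSA; 6-point qHTS titration about 60 µM downward; luminescence read.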
SMN2 splice up – qHTS Assay for Enhancers of SMN2 Splice Variant Expression. HEK293 SMN2-luciferase splicing reporter, luminescence, 30-36 h. Potency, µM (top dose mostly 46.1 µM), for inactives: top-dose activity change, positive = activation, usual class: activators. actives 2.8% (n = 210,000). AID 1458, 2008; also: % of control where 0% means no effect; nearly all actives have a fitted effect of over 55% in size
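qHTS luciferase splicing reporter: luminescence rises when SMN2 exon 7 is included in transfected HEK293 cells. Compound exposure lasted 30-36 h at 37C, with 4.5 mM final sodium butyrate as control, followed by a ONE-Glo read.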
* = called active by the depositor; ? = inconclusive; . = not tested or not shown; ! = repeats disagree. The list is not random: actives were taken first. Their share in the collection is about 7.5%. Calls follow the shape of the dose curve; as a rule, active = well fitted curve in the direction sought with a large enough effect; inconclusive = small, poorly fitted or top-dose-only effect, or another doubt; inactive = no such curve, though single readings can be large; an effect the other way counts as inactive or inconclusive. Potency is read from the fitted curve at half-maximal effect.

SMILES	ELG1 genotox	NPC1 promoter act	Rab9 promoter act	KinaseGlo FLuc	FLuc modulator	SMN2 splice up
Cn1c(=NC(=O)c2ccco2)sc2ccccc21	4.1µM*	?	?	?	2.7µM*	4.5µM*
COCc1cc(=O)n2[nH]c(C(C)(C)C)cc2n1	0%	1%	3%	.	-5%	.
COc1cc(/C=C/C(=O)c2cccc([N+](=O)[O-])c2)cc(OC)c1OC	-8%	-2%	-7%	1%	-1%	5%
O=C(c1ccccc1Oc1ccc([N+](=O)[O-])cc1)N1CCOCC1	8%	0%	-6%	.	4%	.
CC(=O)N/N=c1\sc2ccccc2n1C	-7%	-4%	21%	2%	2%	2%
COc1ccc(C)cc1NS(=O)(=O)c1ccc2c(c1)CCN2C(C)=O	-8%	-3%	-1%	.	2%	.
CC(=O)Nc1ccc(NC(=O)CSc2ccc(-c3ccc(-n4ccnc4)cc3)nn2)cc1	-1%	3%	-4%	.	?	.
Cc1ccc(-c2nc(C#N)c(N3CCC(C)CC3)o2)cc1	3%	?	0.1µM*	.	?	.
CN(c1cccc(NC(=O)c2ccc(C(C)(C)C)cc2)c1)S(C)(=O)=O	-16%	11%	?	0%	0.48µM*	.
Cc1cc(NC(=O)CSc2ccc(-c3nc4cc(C)c(C)cc4[nH]3)cn2)no1	?	2µM*	0.45µM*	?	0.19µM*	-26%
COc1ccc(C(=O)c2oc3ccc(OC)cc3c2NC(C)=O)cc1	4%	-1%	1%	2%	-2%	0%
CC(C)C(=O)Nc1cccc(NC(=O)c2cccc(F)c2)c1	-5%	1%	5%	-1%	1%	3%
COc1cc(/C=N/NC(=O)c2ccoc2C)ccc1O	12%	9%	16%	-16%	13µM*	?
O=C(COC(=O)c1c2c(nc3ccccc13)CCCCC2)c1ccc(Cl)s1	-9%	1%	13%	3%	13µM*	1%
c1cncc(-c2csc(-c3cccnc3)n2)c1	-9%	-5%	1%	.	?	.
CCCN(CCC)CCNC(=O)C1CCN(c2nc3ccc(CC)cc3s2)CC1	.	.	.	.	21µM*	24%
O=c1[nH]nc(SCc2nc3ccccc3s2)n1C1CC1	21µM*	10%	?	-4%	24µM*	?
COc1ccc(CCNC(=O)c2nnn(-c3ccc4c(c3)OCCO4)c2N)cc1OC	10%	13%	-5%	3%	19µM*	.
Cc1ccc(S(=O)(=O)N2CCCC2)cc1C(=O)Nc1ccc(-n2cnnn2)cc1	-2%	1%	-6%	.	.	.
COc1cccc(C(=O)NCc2ccc(-c3nc4ccccc4s3)cc2)c1	21µM*	10%	?	-4%	2.7µM*	?
O=C(N/N=C/c1ccoc1)c1cc(Br)ccc1O	10%	0%	3%	.	3µM*	.
Oc1ccccc1-c1nnc(COc2ccccc2)o1	?	8%	4%	-4%	15µM*	-4%
Clc1ccc(Cn2nnc(-c3ccccc3)n2)cc1	14%	10%	13%	2%	?	29%
Cc1cccc(C)c1NC(=O)C1CCCN1C(=O)NCc1ccccc1 (centres undefined)	-4%	2%	2%	.	-1%	.
Cc1csc(NC(=O)c2nc3nccc(C)n3n2)n1	?	?	?	-5%	?	14%
O=C(NCC1CCCO1)c1ccc2c(c1)OCO2 (centres undefined)	10%	5%	19%	-5%	4%	-6%
COc1ccc2nc(N3C(=O)CNC3=S)sc2c1	21µM*	3.5µM*	1.3µM*	.	2.4µM*	.
CC1CCC(C(C)C)C(=O)/C1=C/c1ccc(N)cc1 (centres undefined)	?	1.6µM*	1.6µM*	.	11µM*	.

Screens: PubChem BioAssay, National Center for Advancing Translational Sciences (NCATS)
